Values joined by “and” are separate entries in the source; they are usually repeats but may differ in a detail not shown here. Equal values may be shown once. The whole screen tested about 5,500 compounds, of which about 2,000 (36%) were called active. Inconclusive results (about 18%) are left out. Cut-off read from the data, not from the text of the source: active = normalized growth mostly below about 0.91 (no sharp cut-off); inconclusive = no clear call, values can overlap the other calls; inactive = mostly above about 0.92. This is one part of the list. The source holds several records for some structures; these can differ, active in one and inactive in another.
Assay: chemical genetic growth profiling, strain panel (AID 1159580);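 note: tested at 20 µM; growth read once vehicle control cultures reached saturation at 30 °C; 1 = growth at the plate median or of vehicle wells; lower values mean less growth of the strain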
Settings: growth OD

In the case of `CCn1cc(C(=O)O)c(=O)c2ccc(C)nc21`, the normalized growth (S. cerevisiae deletion strains, locus YKL009W, strain mrt4, stronger effect = lower value) is reported as 0.91 (inactive), the normalized growth (S. cerevisiae deletion strains, locus YKL068W, stronger effect = lower value) is reported as 0.942 (inactive) and the normalized growth (S. cerevisiae deletion strains, locus YKL085W, strain MDH1 (second series), stronger effect = lower value) is reported as 0.938 (inactive). For the same compound, the normalized growth (S. cerevisiae deletion strains, locus YKL085W, strain MDH1, stronger effect = lower value) was 0.938 (inactive), the normalized growth (S. cerevisiae deletion strains, locus YKL160W, strain elf1, stronger effect = lower value) was 0.976 (inactive) and the normalized growth (S. cerevisiae deletion strains, locus YKL190W, strain CNB1, stronger effect = lower value) was 0.933 (inactive). The normalized growth (S. cerevisiae deletion strains, locus YKR001C, strain vps1, stronger effect = lower value) was 0.812 (active), the normalized growth (S. cerevisiae deletion strains, locus YKR026C, strain gcn3, stronger effect = lower value) was 0.965 (inactive) and the normalized growth (S. cerevisiae deletion strains, locus YKR091W, strain srl3, stronger effect = lower value) was 0.926 (active). For the same compound, the normalized growth (S. cerevisiae deletion strains, locus YLL001W, strain dnm1, stronger effect = lower value) was 0.946 (inactive), the normalized growth (S. cerevisiae deletion strains, locus YLL026W, stronger effect = lower value) was 0.94 (inactive) and the normalized growth (S. cerevisiae deletion strains, locus YLL041C, strain sdh2, stronger effect = lower value) was 0.931 (inactive). For the same compound, the normalized growth (S. cerevisiae deletion strains, locus YLR027C, strain aat2, stronger effect = lower value) was 0.942 (inactive), the normalized growth (S. cerevisiae deletion strains, locus YLR039C, strain RIC1, stronger effect = lower value) was 0.447 (active) and the normalized growth (S. cerevisiae deletion strains, locus YLR058C, strain SHM2, stronger effect = lower value) was 0.921 (inactive). The normalized growth (S. cerevisiae deletion strains, locus YLR102C, strain apc9, stronger effect = lower value) was 0.933 (inactive), the normalized growth (S. cerevisiae deletion strains, locus YLR113W, strain HOG1, stronger effect = lower value) was 0.94 (inactive) and the normalized growth (S. cerevisiae deletion strains, locus YLR221C, strain rsa3, stronger effect = lower value) was 0.943 (inactive). The normalized growth (S. cerevisiae deletion strains, locus YLR258W, strain gsy2, stronger effect = lower value) was 0.939 (inactive), the normalized growth (S. cerevisiae deletion strains, locus YLR262C, strain YPT6 (second series), stronger effect = lower value) was 0.297 (active) and the normalized growth (S. cerevisiae deletion strains, locus YLR262C, strain YPT6, stronger effect = lower value) was 0.406 (active). For the same compound, the normalized growth (S. cerevisiae deletion strains, locus YLR268W, strain sec22, stronger effect = lower value) was 0.868 (active), the normalized growth (S. cerevisiae deletion strains, locus YLR320W, strain mms22, stronger effect = lower value) was 0.976 (inactive) and the normalized growth (S. cerevisiae deletion strains, locus YLR330W, strain CHS5, stronger effect = lower value) was 0.949 (inactive). For the same compound, the normalized growth (S. cerevisiae deletion strains, locus YLR342W, strain FKS1 (second series), stronger effect = lower value) was 0.958 (inactive), the normalized growth (S. cerevisiae deletion strains, locus YLR342W, strain FKS1, stronger effect = lower value) was 0.912 (inactive) and the normalized growth (S. cerevisiae deletion strains, locus YLR357W, strain rsc2, stronger effect = lower value) was 1.09 (inactive). For the same compound, the normalized growth (S. cerevisiae deletion strains, locus YLR370C, strain arc18, stronger effect = lower value) was 0.943 (inactive), the normalized growth (S. cerevisiae deletion strains, locus YLR371W, strain rom2, stronger effect = lower value) was 0.941 (inactive) and the normalized growth (S. cerevisiae deletion strains, locus YLR384C, strain iki3, stronger effect = lower value) was 0.926 (inactive). The normalized growth (S. cerevisiae deletion strains, locus YLR418C, strain cdc73, stronger effect = lower value) was 0.852 (inactive), the normalized growth (S. cerevisiae deletion strains, locus YML016C, strain PPZ1, stronger effect = lower value) was 0.887 (active) and the normalized growth (S. cerevisiae deletion strains, locus YML032C, strain rad52, stronger effect = lower value) was 0.883 (active). For the same compound, the normalized growth (S. cerevisiae deletion strains, locus YML120C, strain ndi1, stronger effect = lower value) was 0.954 (inactive), the normalized growth (S. cerevisiae deletion strains, locus YML124C, strain tub3, stronger effect = lower value) was 0.916 (active) and the normalized growth (S. cerevisiae deletion strains, locus YMR058W, strain fet3, stronger effect = lower value) was 0.943 (inactive). For the same compound, the normalized growth (S. cerevisiae deletion strains, locus YMR078C, strain ctf18, stronger effect = lower value) was 0.927 (inactive), the normalized growth (S. cerevisiae deletion strains, locus YMR125W, strain sto1, stronger effect = lower value) was 1.02 (inactive) and the normalized growth (S. cerevisiae deletion strains, locus YMR129W, stronger effect = lower value) was 0.941 (inactive). The normalized growth (S. cerevisiae deletion strains, locus YMR205C, strain PFK2, stronger effect = lower value) was 0.986 (inactive), the normalized growth (S. cerevisiae deletion strains, locus YMR223W, strain ubp8, stronger effect = lower value) was 0.947 (inactive) and the normalized growth (S. cerevisiae deletion strains, locus YMR231W, strain pep5, stronger effect = lower value) was 0.891 (active). For the same compound, the normalized growth (S. cerevisiae deletion strains, locus YMR263W, strain SAP30, stronger effect = lower value) was 0.97 (inactive), the normalized growth (S. cerevisiae deletion strains, locus YMR307W, strain GAS1, stronger effect = lower value) was 0.756 (inactive) and the normalized growth (S. cerevisiae deletion strains, locus YNL067W, strain RPL9B, stronger effect = lower value) was 0.949 (inactive). The normalized growth (S. cerevisiae deletion strains, locus YNL071W, strain lat1, stronger effect = lower value) was 0.925 (inactive), the normalized growth (S. cerevisiae deletion strains, locus YNL128W, strain TEP1, stronger effect = lower value) was 0.941 (inactive) and the normalized growth (S. cerevisiae deletion strains, locus YNL153C, strain GIM3, stronger effect = lower value) was 0.971 (inactive) and 1.01 (inactive). The normalized growth (S. cerevisiae deletion strains, locus YNL175C, strain NOP13, stronger effect = lower value) was 0.944 (inactive), the normalized growth (S. cerevisiae deletion strains, locus YNL183C, strain NPR1, stronger effect = lower value) was 0.911 (inactive) and the normalized growth (S. cerevisiae deletion strains, locus YNL197C, strain WHI3, stronger effect = lower value) was 0.939 (inactive). The normalized growth (S. cerevisiae deletion strains, locus YNL209W, strain ssb2, stronger effect = lower value) was 0.929 (inactive), the normalized growth (S. cerevisiae deletion strains, locus YNL224C, strain SQS1, stronger effect = lower value) was 0.944 (inactive) and the normalized growth (S. cerevisiae deletion strains, locus YNL233W, strain BNI4, stronger effect = lower value) was 0.994 (inactive). The normalized growth (S. cerevisiae deletion strains, locus YNL248C, strain rpa49, stronger effect = lower value) was 0.984 (inactive), the normalized growth (S. cerevisiae deletion strains, locus YNL250W, strain rad50, stronger effect = lower value) was 0.939 (inactive) and the normalized growth (S. cerevisiae deletion strains, locus YNL271C, strain bni1, stronger effect = lower value) was 0.864 (active). The normalized growth (S. cerevisiae deletion strains, locus YNL298W, strain CLA4, stronger effect = lower value) was 0.871 (active), the normalized growth (S. cerevisiae deletion strains, locus YNL307C, strain MCK1, stronger effect = lower value) was 0.955 (inactive) and the normalized growth (S. cerevisiae deletion strains, locus YNL322C, strain KRE1 (second series), stronger effect = lower value) was 0.983 (inactive). For the same compound, the normalized growth (S. cerevisiae deletion strains, locus YNL322C, strain KRE1, stronger effect = lower value) was 0.933 (inactive) and 0.965 (inactive), the normalized growth (S. cerevisiae deletion strains, locus YNR049C, strain mso1, stronger effect = lower value) was 0.937 (inactive) and the normalized growth (S. cerevisiae deletion strains, locus YNR052C, strain pop2, stronger effect = lower value) was 0.803 (active). For the same compound, the normalized growth (S. cerevisiae deletion strains, locus YOL006C, strain TOP1, stronger effect = lower value) was 1.04 (inactive), the normalized growth (S. cerevisiae deletion strains, locus YOL012C, strain htz1) was 0.496 (inactive) and the normalized growth (S. cerevisiae deletion strains, locus YOL147C, strain pex11, stronger effect = lower value) was 0.926 (active). The normalized growth (S. cerevisiae deletion strains, locus YOR001W, strain rrp6, stronger effect = lower value) was 0.828 (active), the normalized growth (S. cerevisiae deletion strains, locus YOR061W, strain CKA2, stronger effect = lower value) was 0.898 (inactive) and the normalized growth (S. cerevisiae deletion strains, locus YOR069W, strain VPS5, stronger effect = lower value) was 0.918 (active). The normalized growth (S. cerevisiae deletion strains, locus YOR070C, strain gyp1, stronger effect = lower value) was 0.935 (inactive), the normalized growth (S. cerevisiae deletion strains, locus YOR080W, strain dia2, stronger effect = lower value) was 0.927 (inactive) and the normalized growth (S. cerevisiae deletion strains, locus YOR083W, strain WHI5 (second series), stronger effect = lower value) was 0.968 (inactive). The normalized growth (S. cerevisiae deletion strains, locus YOR083W, strain WHI5, stronger effect = lower value) was 0.935 (inactive), the normalized growth (S. cerevisiae deletion strains, locus YOR106W, strain vam3, stronger effect = lower value) was 0.964 (inactive) and the normalized growth (S. cerevisiae deletion strains, locus YOR136W, strain idh2, stronger effect = lower value) was 0.969 (inactive). For the same compound, the normalized growth (S. cerevisiae deletion strains, locus YOR144C, strain elg1, stronger effect = lower value) was 0.914 (active), the normalized growth (S. cerevisiae deletion strains, locus YOR184W, strain ser1, stronger effect = lower value) was 0.882 (inactive) and the normalized growth (S. cerevisiae deletion strains, locus YOR231W, strain MKK1, stronger effect = lower value) was 0.888 (inactive). The normalized growth (S. cerevisiae deletion strains, locus YOR265W, strain rbl2, stronger effect = lower value) was 0.93 (inactive), the normalized growth (S. cerevisiae deletion strains, locus YOR270C, strain vph1, stronger effect = lower value) was 1.08 (inactive) and the normalized growth (S. cerevisiae deletion strains, locus YOR290C, strain snf2, stronger effect = lower value) was 0.962 (inactive). The normalized growth (S. cerevisiae deletion strains, locus YOR316C, strain cot1, stronger effect = lower value) was 0.926 (inactive), the normalized growth (S. cerevisiae deletion strains, locus YPL051W, strain arl3, stronger effect = lower value) was 0.903 (active) and the normalized growth (S. cerevisiae deletion strains, locus YPL055C, strain LGE1, stronger effect = lower value) was 1.05 (inactive) and 1.03 (inactive). For the same compound, the normalized growth (S. cerevisiae deletion strains, locus YPL078C, strain atp4, stronger effect = lower value) was 0.927 (inactive), the normalized growth (S. cerevisiae deletion strains, locus YPL106C, strain sse1, stronger effect = lower value) was 1.06 (inactive) and the normalized growth (S. cerevisiae deletion strains, locus YPL240C, strain hsp82, stronger effect = lower value) was 0.931 (inactive). The normalized growth (S. cerevisiae deletion strains, locus YPL241C, strain CIN2, stronger effect = lower value) was 0.945 (inactive) and 0.927 (active), the normalized growth (S. cerevisiae deletion strains, locus YPL256C, strain CLN2, stronger effect = lower value) was 0.993 (inactive) and the normalized growth (S. cerevisiae deletion strains, locus YPR119W, strain clb2, stronger effect = lower value) was 0.918 (active). The normalized growth (S. cerevisiae deletion strains, locus YPR141C, strain kar3, stronger effect = lower value) was 0.954 (inactive), the normalized growth (S. cerevisiae deletion strains, locus YPR163C, strain tif3, stronger effect = lower value) was 0.882 (active) and the normalized growth (S. cerevisiae deletion strains, locus YPR167C, strain met16, stronger effect = lower value) was 0.929 (inactive). The normalized growth (S. cerevisiae deletion strains, strain wtn01, stronger effect = lower value) was 0.915 (inactive) and the normalized growth (S. cerevisiae strains, strain wild type, stronger effect = lower value) was 0.932 (inactive).

Reference: PubChem BioAssay AID1159580 (chemical genetic matrix, 2015)
